Results filed as inconclusive are left out. Active and inactive are the calls of the source. The call rests on the fitted dose curve; in most records, active means well fitted curve in the direction sought with a large enough effect; inconclusive means small, poorly fitted or top-dose-only effect, or another doubt; inactive means no such curve, though single readings can be large; an effect the other way counts as inactive or inconclusive.
Assays:
[1] = Quantitative High-Throughput drug screen in 47 multiple myeloma cell lines against the NCATS MIPE library collection: KMS26_JCRB cell viability assay (AID 1918975); further: nearly all actives have a fitted effect of over 45% in size
Method in brief: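 Viability readout: CellTiter-Glo luminescence following 5 min room-temperature incubation with reagent. Prior exposure: 48 h, 37C, humidified 5% CO2, 500 cells per well.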

[2] = Quantitative High-Throughput drug screen in 47 multiple myeloma cell lines against the NCATS MIPE library collection: MMM1_PLB cell viability assay (AID 1918976); further: nearly all actives have a fitted effect of over 35% in size
Method in brief: (§1)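 Plated at 500 cells per well, myeloma lines received MIPE 4.0 compounds by pin tool. Following 48 h culture at 37 °C, CellTiter-Glo luminescence gave viability relative to DMSO and media-only controls.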

[3] = Quantitative High-Throughput drug screen in 47 multiple myeloma cell lines against the NCATS MIPE library collection: MM1S_ATCC cell viability assay (AID 1918980); further: nearly all actives have a fitted effect of over 45% in size
Method in brief: as §1

[4] = Quantitative High-Throughput drug screen in 47 multiple myeloma cell lines against the NCATS MIPE library collection: KMS28PE_JCRB cell viability assay (AID 1918983); further: nearly all actives have a fitted effect of over 35% in size
Method in brief: as §1

[5] = Quantitative High-Throughput drug screen in 47 multiple myeloma cell lines against the NCATS MIPE library collection: NCIH929_DSMZ cell viability assay (AID 1918978); further: nearly all actives have a fitted effect of over 35% in size
Method in brief: as §1

[6] = Quantitative High-Throughput drug screen in 47 multiple myeloma cell lines against the NCATS MIPE library collection: MM1R_ATCC cell viability assay (AID 1918981); further: nearly all actives have a fitted effect of over 35% in size
Method in brief: as §1

[7] = Quantitative High-Throughput drug screen in 47 multiple myeloma cell lines against the NCATS MIPE library collection: LP1_DSMZ cell viability assay (AID 1918982); further: nearly all actives have a fitted effect of over 35% in size
Method in brief: as §1

[8] = Quantitative High-Throughput drug screen in 47 multiple myeloma cell lines against the NCATS MIPE library collection: OCIMY1_PLB cell viability assay (AID 1918979); further: nearly all actives have a fitted effect of over 35% in size; on viability: series mostly up to about 46 µM
Method in brief: as §1

[9] = Quantitative High-Throughput drug screen in 47 multiple myeloma cell lines against the NCATS MIPE library collection: MOLP8_DSMZ cell viability assay (AID 1918977); further: nearly all actives have a fitted effect of over 45% in size
Method in brief: as §1

Measured: Potency
Potency means the concentration at half of the fitted maximal effect.

Cc1ccccc1C(=O)c1ccc(Nc2ccc(Br)cc2N)cc1Cl
active: [1] 5.26 µM | [2] 16.6 µM | [3] 6.62 µM | [4] 14.8 µM

O=C(Nc1ccc(OC(F)(F)F)cc1)c1sccc1NCc1ccnc2ccccc12
active: [1] 18.7 µM | [2] 16.6 µM | [5] 20.9 µM | [3] 20.9 µM | [6] 20.9 µM | [7] 20.9 µM | [4] 20.9 µM

CN1N=C(N)c2cn([C@@H]3O[C@H](COP(=O)(O)O)[C@@H](O)[C@@H]3O)c3ncnc1c23
active: [1] 0.0132 µM | [2] 0.469 µM | [5] 0.0469 µM | [6] 5.9 µM | [4] 0.833 µM

Cc1ccc2c(=O)c3cccc(CC(=O)O)c3oc2c1C
active: [1] 20.9 µM | [3] 14.8 µM | [6] 18.7 µM
inactive: [2] | [8] | [7] | [4]

O=C1C(c2c(O)[nH]c3ccccc23)=Nc2ccccc21
active: [1] 2.96 µM | [2] 2.09 µM | [3] 0.118 µM | [6] 1.48 µM | [4] 9.35 µM
inactive: [8]

CO[C@H]1/C=C\O[C@@]2(C)Oc3c(C)c(O)c4c(O)c(c5c(nc6cc(C)ccn65)c4c3C2=O)NC(=O)C(C)=CC=C[C@H](C)[C@H](O)[C@@H](C)[C@@H](O)[C@@H](C)[C@H](OC(C)=O)[C@H]1C
inactive: [8] | [7]
active: [1] 8.33 µM | [2] 0.0148 µM

CCCCC(C)(C)[C@H](O)C=C[C@H]1[C@H](O)CC(=O)[C@H]1CC=CCCCC(=O)O
active: [1] 16.6 µM | [2] 16.6 µM | [5] 18.7 µM | [3] 14.8 µM | [6] 18.7 µM

CN(C)S(=O)(=O)c1ccc2c(c1)C(=Cc1cc3c([nH]1)CCCC3)C(=O)N2
active: [1] 2.35 µM | [2] 18.7 µM | [5] 18.7 µM | [3] 20.9 µM | [6] 2.96 µM | [4] 20.9 µM

Cc1cc(OCCCS(C)(=O)=O)cc(C)c1-c1cccc(COc2ccc3c(c2)OC[C@H]3CC(=O)O)c1
inactive: [1]
active: [2] 14.8 µM | [5] 20.9 µM | [6] 6.62 µM | [7] 16.6 µM | [4] 20.9 µM

CCCC1OC2C[C@@H]3[C@H]4CCC5=CC(=O)C=C[C@]5(C)[C@H]4C(O)C[C@]3(C)[C@]2(C(=O)CO)O1 (some centres undefined)
active: [2] 0.0066 µM | [5] 0.296 µM | [3] 0.0743 µM | [7] 0.0066 µM | [4] 20.9 µM
inactive: [1] | [8]

CC(C)(O)CC(=O)NCCn1ccc2ncnc(Nc3ccc(Oc4cccc(C(F)(F)F)c4)c(Cl)c3)c21
active: [1] 26.4 µM | [2] 20.9 µM | [5] 26.4 µM | [3] 0.332 µM | [4] 26.4 µM

COc1nccc(-c2c(-c3ccc(F)cc3)ncn2C2CCNCC2)n1
active: [2] 13.2 µM | [4] 13.2 µM
inactive: [1] | [7]

CN(C)c1ccc(-c2nc3ncc(Cl)c(N4CCN(CC(=O)Nc5nccs5)CC4)c3[nH]2)cc1
active: [1] 5.9 µM | [2] 9.35 µM | [6] 3.72 µM | [4] 5.26 µM
inactive: [7]

COc1cc2nccc(Oc3ccc(NC(=O)Nc4cc(C)on4)c(Cl)c3)c2cc1OC
active: [1] 16.6 µM | [2] 23.5 µM | [3] 6.62 µM

Cc1nc(C(=O)NCC(=O)O)c(O)c2ccc(Oc3ccccc3)cc12
inactive: [1] | [8] | [6] | [7] | [4]
active: [2] 0.0053 µM

COc1ccc(-c2oc3c(CC=C(C)C)c(O)cc(O)c3c(=O)c2O)cc1
active: [1] 16.6 µM | [2] 20.9 µM | [5] 10.5 µM | [6] 20.9 µM

CN(C(Cc1ccc(OS(=O)(=O)c2cccc3cnccc23)cc1)C(=O)N1CCN(c2ccccc2)CC1)S(=O)(=O)c1cccc2cnccc12 (centres undefined)
active: [1] 14.8 µM | [2] 5.9 µM | [5] 16.6 µM | [8] 7.43 µM | [3] 5.26 µM | [6] 16.6 µM | [4] 10.5 µM

NC1(C(=O)N[C@@H](CCO)c2ccc(Cl)cc2)CCN(c2ncnc3[nH]ccc23)CC1
active: [1] 0.209 µM | [2] 0.0105 µM | [5] 0.0833 µM | [3] 0.0833 µM | [6] 0.148 µM | [4] 0.372 µM

Cc1ccc(C2=Nc3ccc(Cl)cc3OC2)cc1
active: [2] 18.7 µM
inactive: [1] | [6] | [4]

O=S(=O)(NCCNCC=Cc1ccc(Br)cc1)c1cccc2cnccc12
active: [1] 13.2 µM | [2] 20.9 µM | [5] 14.8 µM | [3] 3.72 µM | [6] 20.9 µM | [7] 7.43 µM | [4] 18.7 µM

Cn1c(=O)c(Oc2ccc(F)cc2F)cc2cnc(NC3CCOCC3)nc21
active: [2] 1.87 µM | [6] 7.43 µM
inactive: [1] | [5] | [4]

CC(C)c1c(C(=O)Nc2ccccc2)c(-c2ccccc2)c(-c2ccc(F)cc2)n1CC[C@H](O)C[C@@H](O)CC(=O)O
active: [2] 8.33 µM | [3] 16.6 µM | [6] 10.5 µM | [7] 20.9 µM | [4] 18.7 µM
inactive: [1] | [8]

Cc1[nH]c(C=C2C(=O)Nc3ccc(S(=O)(=O)N(C)c4cccc(Cl)c4)cc32)c(C)c1C(=O)N1CCN(C)CC1
active: [1] 23.5 µM | [2] 18.7 µM | [5] 11.8 µM | [3] 26.4 µM | [6] 23.5 µM | [7] 18.7 µM | [4] 23.5 µM

NCC1CCC(C(=O)O)CC1 (centres undefined)
active: [2] 0.0148 µM
inactive: [1] | [5] | [8] | [6] | [4]

CCC(=O)NCC[C@@H]1CCc2ccc3c(c21)CCO3
active: [1] 6.62 µM | [2] 0.59 µM | [3] 1.48 µM
inactive: [8] | [6]

NC(=O)c1noc([C@H](CCCC2CCCCC2)CC(=O)NO)n1
inactive: [4]
active: [1] 11.8 µM | [2] 16.6 µM | [5] 14.8 µM | [3] 16.6 µM

Cc1ccc2c(c1)C(=O)[C@]1(O)CCN(c3ccccc3)C1=N2
inactive: [2] | [5]

CN(C)c1ccccc1CN1CCCN(Cc2ccccc2N(C)C)C1c1ccncc1
active: [2] 16.6 µM | [9] 18.7 µM | [5] 14.8 µM | [6] 18.7 µM | [4] 23.5 µM

C=CCc1cccc(C=NNC(=O)CN2CCN(Cc3ccccc3)CC2)c1O
active: [2] 16.6 µM | [9] 6.62 µM | [5] 26.4 µM | [8] 8.33 µM | [3] 9.35 µM | [6] 10.5 µM | [4] 20.9 µM

CN(C)N=Nc1nc[nH]c1C(N)=O
active: [2] 4.69 µM
inactive: [5] | [8] | [3] | [7] | [4]

O=C(C=Cc1ccc(O)cc1)c1ccc(O)cc1O
active: [2] 5.9 µM | [9] 14.8 µM | [3] 23.5 µM | [4] 23.5 µM

CN(C)c1nc(Cc2ccc(NC(=O)c3ccc(C(F)(F)F)cc3)cc2)nc(N(C)C)c1CC(=O)O
active: [6] 9.35 µM | [4] 5.26 µM
inactive: [1] | [8]

O=C(NC[C@H](O)CO)c1ccncc1Nc1ccc(I)cc1F
inactive: [2] | [7]
active: [5] 8.33 µM | [8] 0.0935 µM | [3] 18.7 µM | [6] 13.2 µM

CCCCCCOC(=O)N=C(N)c1ccc(NCc2nc3cc(C(=O)N(CCC(=O)OCC)c4ccccn4)ccc3n2C)cc1
active: [2] 14.8 µM | [9] 20.9 µM | [6] 20.9 µM | [7] 14.8 µM

C[C@@H](O[C@H]1OCCN(Cc2n[nH]c(=O)[nH]2)[C@@H]1c1ccc(F)cc1)c1cc(C(F)(F)F)cc(C(F)(F)F)c1
active: [1] 18.7 µM | [7] 23.5 µM

C[C@]12CC[C@@H]3c4ccc(O)cc4CC[C@H]3[C@H]1[C@@H](O)[C@@H](O)[C@H]2O
active: [3] 26.4 µM
inactive: [1] | [7] | [4]

O=C(Nc1ncc(SCCN2CCCC2)s1)[C@]1(c2ccc(S(=O)(=O)C3CC3)cc2)C[C@@H]1C1CCCCC1
active: [2] 14.8 µM | [9] 16.6 µM | [5] 20.9 µM | [3] 20.9 µM | [6] 16.6 µM | [7] 20.9 µM | [4] 23.5 µM

CC(NCCc1ccc(O)cc1)C(O)c1ccc(O)cc1 (centres undefined)
active: [2] 14.8 µM | [6] 4.18 µM
inactive: [9] | [5] | [8]

CC=C(C(=CC)c1ccc(O)cc1)c1ccc(O)cc1
inactive: [9] | [5] | [8] | [4]
active: [2] 16.6 µM | [3] 11.8 µM

C[C@@]1(c2cc(-c3cncnc3)c(F)cc2F)CCSC(N)=N1
inactive: [1] | [8] | [6] | [7]

CCC[C@H](Nc1nc(-c2ccc(NC(=O)NCC)c(OC)c2)ncc1C)c1cccnc1
active: [2] 0.0209 µM | [9] 0.0662 µM | [6] 0.0187 µM | [7] 0.0187 µM | [4] 0.0148 µM

— PubChem BioAssay (NCATS)
